This is a sample that favours compounds with a hit; in the whole collection about 19% have one here.
TDP1 cell CPT – growth inhibition of DT40 Tdp1-/-;hTDP1 cells with camptothecin (screen for TDP1 inhibitors). chicken DT40 Tdp1-/-;hTDP1 cells + 20 nM CPT, ATP luminescence, 48 h. Potency, µM (top dose mostly 46.2 µM), inactives show at the highest dose activity change, negative = growth inhibition, actives largely listed as inhibitors. 420,000 compounds, 12% hits. AID 686979; further: potency means the concentration at half of the fitted maximal effect; nearly all actives have a fitted effect of over 55% in size
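Chicken DT40 Tdp1-/- cells stably complemented with human TDP1 were seeded at 400 cells/well in medium containing 20 nM camptothecin, exposed to pin-transferred compounds, and grown at 37 °C for at least 48 hr. Viability was read as ATP luminescence.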
IL-1B inflam inh – inflammasome signaling inhibition, IL-1 beta readout. THP-1 LPS/ATP IL-1B secretion, AlphaLISA, 16 h; stronger effect = lower value. activity change, % at 57.5 µM. 360,000 compounds, 4.7% hits. AID 743279; in the data active means activity change below about -50%; inconclusive means mostly about -30% to -49%
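Secreted IL-1B measured by AlphaLISA bead assay after 16 h compound exposure of THP-1 cells; compounds (final up to 57.5 uM) added 1 h before LPS (250 ng/mL) and ATP (1.25 mM) stimulation; lower signal means less secretion.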
Giardia killer – Giardia lamblia killing. activity change, % at 7.66 µM, hits read low. 340,000 compounds, 0.15% hits. AID 540267. Giardia lamblia trophozoite viability; in the data active means activity change below about -80%; inconclusive means between about -30% and that limit;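 further: parasites exposed to compound for two days anaerobically before the ATP read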
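Media and compound were dispensed first, then trophozoites at 100 cells/well; plates sat 48 hrs at 37 deg C without oxygen before ATP luminescence reagent was added and read after 15-30 min at room temperature.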
TDP1 block – TDP1 (human) enzyme inhibition. Q9NUW8. recombinant TDP1, AlphaScreen DNA substrate cleavage. Potency, µM (top dose mostly 130 µM), inactives show at the highest dose activity change, negative = inhibition, actives largely listed as inhibitors. 350,000 compounds, 0.28% hits. AID 485290; further: potency means the concentration at half of the fitted maximal effect; nearly all actives have a fitted effect of over 40% in size
Target sequence (Q9NUW8 whole entry, looked up): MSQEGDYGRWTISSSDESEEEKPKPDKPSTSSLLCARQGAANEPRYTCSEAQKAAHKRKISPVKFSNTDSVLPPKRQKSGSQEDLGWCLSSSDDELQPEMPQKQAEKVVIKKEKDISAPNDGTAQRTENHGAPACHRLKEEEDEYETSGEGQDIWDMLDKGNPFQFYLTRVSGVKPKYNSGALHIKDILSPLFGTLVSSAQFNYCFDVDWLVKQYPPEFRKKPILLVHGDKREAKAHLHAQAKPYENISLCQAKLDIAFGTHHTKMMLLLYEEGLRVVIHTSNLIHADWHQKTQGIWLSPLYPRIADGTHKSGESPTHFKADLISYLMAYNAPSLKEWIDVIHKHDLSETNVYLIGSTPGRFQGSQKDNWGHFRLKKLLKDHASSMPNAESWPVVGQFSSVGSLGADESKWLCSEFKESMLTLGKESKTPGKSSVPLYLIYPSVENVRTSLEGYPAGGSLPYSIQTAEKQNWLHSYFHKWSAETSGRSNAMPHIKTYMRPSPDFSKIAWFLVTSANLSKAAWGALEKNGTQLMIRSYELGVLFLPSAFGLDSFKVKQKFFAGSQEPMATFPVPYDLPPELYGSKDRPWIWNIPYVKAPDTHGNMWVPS
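Recombinant E. coli-expressed Tdp1 (1 nM) preincubated with compound 15 min at RT, then 5'-biotin/3'-phosphotyrosine-FITC DNA substrate (15 nM) added for 5 min. AlphaScreen beads (10 ug/ml) added, 10 min RT; tyrosine-FITC cleavage read as signal loss.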
TDP1 cell noCPT – qHTS for Inhibitors of human tyrosyl-DNA phosphodiesterase 1 (TDP1): qHTS in cells in absence of CPT. DT40 Tdp1-/- hTDP1 cells, no CPT, ATP luminescence, 48 h. 420,000 compounds, 15% hits. AID 686978, 2013. Potency, µM (top dose mostly 46.2 µM), for the others: at the highest dose activity change, negative = growth inhibition, hits mostly inhibitors; further: potency means the concentration at half of the fitted maximal effect; nearly all actives have a fitted effect of over 55% in size
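Readout: luminescence from CellTiter-Glo after 30 min in the dark at RT. Cells: DT40 Tdp1-/- with stable hTDP1, 400/well. Exposure: compounds alone, ≥48 hr, 37 °C.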
ELG1 repair inh – ELG1-dependent DNA repair inhibition; HEK293T ELG1-luciferase reporter, luminescence, 16 h; DNA damage induced by 5-fluorouridine; Potency, µM (top dose mostly 46.1 µM), for the others: at the top dose activity change, negative = inhibition, hits mostly inhibitors; 330,000 compounds, 2.3% hits; further: potency means the concentration at half of the fitted maximal effect; nearly all actives have a fitted effect of over 55% in size
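DMSO vehicle served as the neutral condition. Each well held 2,000 cells given 5-fluorouridine plus compound; after 16 hr at 37 °C/5% CO2, ONE-Glo was added and luciferase measured 30 min later.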
* = called active by the depositor; ? = inconclusive; . = not tested or not shown; [ ] = another dose, or the depositor's remark. Unless noted, the call rests on the fitted dose curve; in most records, active means well fitted curve in the direction sought with a large enough effect; inconclusive means small, poorly fitted or top-dose-only effect, or another doubt; inactive means no such curve, though single readings can be large; an effect the other way counts as inactive or inconclusive. On the % scale 0 is the no-effect control and ±100 the full control effect.

SMILES	TDP1 cell CPT	IL-1B inflam inh	Giardia killer	TDP1 block	TDP1 cell noCPT	ELG1 repair inh
COCCn1c(=O)c(-c2cccs2)nc2cnc(OC)nc21	-7.0%	.	.	.	13.8%	.
CC(=O)c1ccc(Oc2cnccn2)cc1	7.6%	-12.2	-2.3	0.0%	-3.4%	4.4%
O=C(O)c1ccc(-c2ccc(Cl)cc2Cl)o1	-0.8%	-9.5	2.1	1.5%	-2.1%	25.9%
Cc1cccc(N2CCN(Cc3nnc(-c4cccc(Br)c4)o3)CC2)c1C	?	.	.	-2.1%[12.3 µM]	-19.0%	.
CCc1cnc(Nc2nc(C(N)c3ccccc3Cl)cs2)nc1 (centres undefined)	?	-12.8	.	.	?	.
COc1cc(OC)c(S(=O)(=O)NC(C)C)cc1C(=O)O	-11.5%	3.8	17.1	2.4%	6.5%	2.8%
CCc1ccc(NC(=O)C(=O)NCC2CCCN2S(=O)(=O)c2ccccc2)cc1 (centres undefined)	?	-10.9	-15.1	5.3%	20.6µM*	?
CSc1ncnc2c1ncn2CCCNCc1cccc2ccccc12	-16.7%	4.4	.	.	?	.
CCCCN1C(=O)c2[nH]nc(-c3ccccc3O)c2C1c1cc(Br)c(O)c(OC)c1 (centres undefined)	?	.	.	11.0%	?	.
CCOC(=O)C1=CCN(S(=O)(=O)c2cccc(Cl)c2)C1c1cccc(F)c1 (centres undefined)	20.6µM*	?	.	.	20.6µM*	.
CCOC(=O)C1(c2ccccc2)SC(C(=O)OCC)(c2ccccc2)S1 (centres undefined)	-16.9%	-66.2*	.	.	?	.
O=C1CSC2(C(=O)N(Cc3cccc(F)c3)c3ccccc32)N1c1cccc(C(F)(F)F)c1 (centres undefined)	.	.	.	-2.8%	.	.
CC(C)C[C@H]1CN([C@@H](Cc2ccc(O)cc2)CN2CCC[C@@H]2CN2C(=S)NC[C@@H]2Cc2ccccc2)C(=S)N1CC1CCCCC1	16.4µM*	-21.8	.	.	16.4µM*	.
CC1CCCCN1C(=O)c1c([N+](=O)[O-])cnn1C (centres undefined)	-8.7%	6.6	19.2	3.3%	-0.5%	5.0%
Cc1cccc(NS(=O)(=O)c2ccc(Cl)c(C(=O)Nc3ccccc3C)c2)c1	?	.	.	0.0%[2.28 µM]	14.6µM*	.
Cc1ccc(NC(=O)COc2ccccc2)c(NC(=O)c2ccco2)c1	-12.3%	7.3	21.1	1.2%[56.1 µM]	4.2%	7.0%
CCOC(=O)Cn1nnnc1C(CC)N(Cc1cccs1)Cc1cc2cc(C)ccc2[nH]c1=O (centres undefined)	?	-7.9	13.0	1.2%	?	-13.5%
COc1ccc(N=c2oc3cc(O)ccc3cc2C(=O)NCC2CCCO2)c(OC)c1 (centres undefined)	-26.9%	-25.2	-2.2	-6.1%	?	?
CN(C)NC(=S)NC(=O)C12CC3CC(CC(C3)C1)C2	4.11µM*	0.0	6.2	4.2%	8.2µM*	13.8%
COc1ccc2c(c1)c(C(C)=O)c(C)n2-c1ccccc1	-23.1%	8.2	-11.5	0.7%	-20.4%	?
O=C(Nc1ccc(N2CCOCC2)cc1)C1(c2ccc(Cl)cc2)CCC1	-27.8%	-22.4	10.6	1.8%	?	-7.0%
O=C(CSc1c2c(nc3ccc(Cl)cc13)CCCC2)N1CCN(C(=O)c2ccco2)CC1	14.6µM*	-79.0*	3.7	.	20.6µM*	.
Cc1ccccc1N(C=O)c1ccccc1C	-6.4%	19.6	-0.6	.	-24.9%	.
CCOc1ccc(NC(=O)CN2CCCC2c2cccs2)cc1S(=O)(=O)N1CCCCC1 (centres undefined)	14.6µM*	-7.9	-13.3	0.9%[56.1 µM]	14.6µM*	14.6µM*
Cc1cccc(CSc2ncc(Cl)c(C(=O)Nc3nc4ccc(F)cc4s3)n2)c1	-29.1%	.	.	4.7%	-26.7%	.
SMILES	TDP1 cell CPT	IL-1B inflam inh	Giardia killer	TDP1 block	TDP1 cell noCPT	ELG1 repair inh
CCC(CC)NCc1ccc2c(c1)c1ccccc1n2CC	18.4µM*	-54.2*	16.5	6.0%	25.9µM*	?
COc1cc(C(=O)C(=O)N2CCN(c3ccc(C)cc3)CC2)cc2ccccc12	14.6µM*	-2.6	.	.	14.6µM*	.
COc1ccc(N2C(=O)CSC23C(=O)N(Cc2cccc(C(F)(F)F)c2)c2ccccc23)cc1 (centres undefined)	?	.	.	0.0%	14.6µM*	.
CC(C)c1ccc(NC(=O)C2CCCN(S(=O)(=O)c3cccc4cccnc34)C2)cc1 (centres undefined)	16.4µM*	.	.	11.5%	16.4µM*	.
Cc1ccccc1-c1nc(C(=O)NCC2CCCO2)cc2c1[nH]c1ccccc12 (centres undefined)	11.6µM*	-51.4*	14.2	.	18.4µM*	?
Oc1ccc(N=C/C=C/c2ccc(Br)cc2)cc1-c1nc2ccccc2s1	.	.	.	-1.2%	.	?
CC(C)(C)CC(C)(C)NC(=S)Nc1ccc(S(=O)(=O)N2CCOCC2)cc1	?	-70.6*	-14.9	2.7%	?	-14.3%
Cc1nn(-c2ccccc2)c(Cl)c1/C=C1\C(=O)N(C)C(=S)N1C	?	-22.7	9.2	6.0%	14.6µM*	?
O=C(NCC1COc2ccccc2O1)C1CCCN(S(=O)(=O)c2cccc3cccnc23)C1 (centres undefined)	20.6µM*	-26.6	-0.6	-4.9%	?	14.6µM*
O=C(c1cc(-c2ccc(Cl)cc2)on1)N1CCCCCC1	?	-13.2	3.0	-6.0%	?	?
Cc1ccc(CN(C(=O)c2ccc([N+](=O)[O-])cc2)c2ccccn2)cc1	?	.	.	6.8%	?	.
CCN(CC)c1nc(C=Cc2ccc(N(C)C)cc2)c2nccnc2n1	23.1µM*	-24.1	.	.	20.6µM*	.
CC(=O)N/C(=C\c1ccccc1)C(=O)NCC(=O)O	3.3%	18.3	6.4	0.0%	5.2%	13.5%
CCOC(=O)Cn1c(=N)n(CCOc2ccc(F)cc2)c2ccccc21	7.3%	-3.7	11.0	8.3%	-1.9%	-15.3%
Cc1cccc(C)c1OCCCCn1c(C2CC(=O)N(c3ccc(F)cc3)C2)nc2ccccc21 (centres undefined)	13µM*	.	.	2.5%	14.6µM*	.
CCOc1ccc(S(=O)(=O)Nc2ccccc2C(=O)N(C)C2CCN(C)CC2)cc1	-6.2%	-2.5	-1.8	0.5%	17.2%	8.9%
OC1(c2ccc(Cl)c(C(F)(F)F)c2)CCN(CCCC(c2ccc(F)cc2)c2ccc(F)cc2)CC1	2.66µM*	.	.	9.5%	2.99µM*	.
COc1ccc(/C=C/C(=O)O)cc1	9.1%	4.7	7.0	0.5%	?	9.5%
O=C(N/N=C/c1ccc([N+](=O)[O-])cc1)c1ccc(COc2ccccc2-c2ccccc2)cc1	?	0.0	-6.2	5.5%	13µM*	-6.2%
Cc1cc2c(cc1C)N(C(=O)CSC1=NCCS1)C(C)(C)c1ssc(=S)c1-2	?	-50.1*	-5.0	7.9%	?	5.1%
Cc1ccc(N(C(=O)COc2ccccc2C)S(=O)(=O)c2ccc(Cl)cc2)cc1	?	.	.	2.9%[2.28 µM]	?	.

Source: PubChem BioAssay
